Source: PubChem BioAssay AID1259354 (Paczesny and Yang Labs, IUPUI and University of Michigan, 2018)
In all, about 78,000 compounds went through this assay and about 1,800 (2.3%) were called active. Another 27% or so got no clear call; they are omitted. No stated cut-off is given here; in the data, active means inhibition above about 30%; inconclusive means mostly about 10% to 28%; inactive means weaker than that. For the sample, actives were picked, then their nearest neighbours and some compounds at random.

biological target: Interleukin-1 receptor-like 1 (Homo sapiens) (UniProt Q01638); assay: inhibitors of human ST2 (IL1RL1) binding to IL-33, primary screen, biochemical, AlphaLISA (AID 1259354); conditions: AlphaLISA ST2-Fc/biotin-IL-33 interaction, 1 h; at 17 µM, active compounds read high
Sequence (Q01638 whole entry, looked up): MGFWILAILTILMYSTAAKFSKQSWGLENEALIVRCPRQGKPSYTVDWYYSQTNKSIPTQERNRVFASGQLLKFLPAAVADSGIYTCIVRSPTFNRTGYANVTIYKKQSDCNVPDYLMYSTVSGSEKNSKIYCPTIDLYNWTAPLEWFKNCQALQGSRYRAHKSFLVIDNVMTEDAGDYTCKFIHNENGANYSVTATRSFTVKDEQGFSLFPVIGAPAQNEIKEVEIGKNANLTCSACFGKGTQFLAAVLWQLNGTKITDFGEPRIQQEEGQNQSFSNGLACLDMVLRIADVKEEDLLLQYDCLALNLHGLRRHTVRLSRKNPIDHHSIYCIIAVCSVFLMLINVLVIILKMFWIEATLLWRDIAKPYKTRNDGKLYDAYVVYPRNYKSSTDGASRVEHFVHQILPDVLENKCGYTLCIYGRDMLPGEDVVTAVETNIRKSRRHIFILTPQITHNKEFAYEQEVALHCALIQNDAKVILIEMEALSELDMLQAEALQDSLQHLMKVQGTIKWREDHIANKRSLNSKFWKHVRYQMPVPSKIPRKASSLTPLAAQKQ

| Compound | inhibition |
| --- | --- |
| N#CC(c1ccco1)N1CCN(C(C#N)c2ccco2)CC1 (stereo unspecified) | inactive |
| CC(C)(C)NS(=O)(=O)c1ccc2c(c1)C(=O)c1cc(S(=O)(=O)NC(C)(C)C)ccc1-2 | inactive |
| COc1cccc(N2CCN(S(=O)(=O)c3ccc4c(c3)c(=O)n(C)c(=O)n4C)CC2)c1 | inactive |
| Cc1nn(C(=O)c2cccnc2)c(C)c1Sc1ccc(Cl)cc1 | inactive |
| Cc1cc(/C=C2/C(=O)NC(=O)N(C)C2=O)c(C)n1-c1ccc(Cl)c(Cl)c1 | 34% (active) |
| CC(C)NC(=O)c1cc2cc3ccc(Cl)cc3nc2o1 | inactive |
| CCOc1ccc(NC(=O)CSc2nc3c(c(=O)n2-c2ccccc2)SCC3)cc1 | inactive |
| O=C1CCCc2oc3c(Cl)cc(NS(=O)(=O)c4cccc5ccccc45)cc3c21 | inactive |
| Cc1cccc(OCC(=O)Nc2ccc(-c3nc4ncccc4o3)cc2)c1 | inactive |
| COc1ccc(-c2cccc(-n3cccn3)c2)cc1C(N)=O | inactive |
| Cc1ccc(N2NC(=O)/C(=C/c3cccc([N+](=O)[O-])c3)C2=O)cc1Cl | inactive |
| CC(=O)Nc1nonc1N1C(=N)S/C(=C\c2ccc(-c3cccc(F)c3)o2)C1=O | inactive |
| COc1ccc(C2CC(c3ccc(C)cc3)Nc3ncnn32)cc1 (stereo unspecified) | inactive |
| O=[N+]([O-])c1cc(Cl)ccc1N1CCCNCC1 | inactive |
| CCCCNC(=O)CNC(=O)Cn1ccc2ccccc2c1=O | inactive |
| O=C(Nc1ccc([N+](=O)[O-])cc1Br)c1cncc(Br)c1 | 47% (active) |

| Compound | inhibition |
| --- | --- |
| CC(C)N(C(=O)Cn1c(Cl)nc2c1c(=O)n(C)c(=O)n2C)c1ccccc1 | inactive |
| CCOCCCNC(=O)c1oc2ccc(S(=O)(=O)N3CCC(C)CC3)cc2c1C | inactive |
| Cc1cc(C)c2c(CC(=O)NCc3cccnc3N3CCOCC3)coc2c1 | inactive |
| NC(=O)Cn1cnc2c(cnn2-c2ccc(F)cc2)c1=O | inactive |
| O=C(CN1CCN(Cc2ccc(F)cc2)C1=O)NCC1CCCO1 (stereo unspecified) | inactive |
| O=C(Nc1ccc2c(c1)OCCO2)c1cc2cc3ccc(Cl)cc3nc2o1 | 47% (active) |
| CCc1cccc(NS(=O)(=O)c2cc(Br)cc3c2N(C(C)=O)C(C)C3)c1 (stereo unspecified) | inactive |
| COc1cccc(-c2c(C#N)c(N)n3c(nc4ccccc43)c2C#N)c1 | inactive |
| N#Cc1c(SCC(=O)Nc2ccccc2)ncc2cc3ccccc3nc12 | 32% (active) |
| CCCc1n[nH]c(=O)n1-c1ccccc1Cl | inactive |
| CSc1ccccc1NC(=O)c1cc(-c2ccc(Br)cc2)on1 | inactive |
| CCOc1ccc(Sc2cc(C(=O)NC3CC3)c3ccccc3n2)cc1 | inactive |
| OCCNc1c(F)c(F)nc(N2CCOCC2)c1F | inactive |
| CCOC(=O)c1c(C)[nH]c(C(=O)NC(C)c2cnn(-c3ccccc3C)c2C)c1C (stereo unspecified) | inactive |
| CC1CN(C2CC(=O)N(c3ccc(Br)cc3Br)C2=O)CC(C)O1 (stereo unspecified) | inactive |
